Screening data (PubChem BioAssay)
A selection: hits, their analogues and other compounds. The true share with any hit is near 2.1%.
PGC1a acetyl inh – modulators of PGC1a acetylation. 0.17% of 350,000 active. inhibition, % at 15.6 µM. U2OS PGC1a acetylation, AlphaScreen anti-acetyl-lysine; with virally co-expressed GCN5 acetyltransferase. AID 651687;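 active = every replicate shows inhibition of at least 40%; inconclusive = mean inhibition at least 40% but some replicate below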;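 also: 0% = neutral control wells and 100% = positive control wells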
HIV Env fusion – HIV envelope-mediated fusion inhibition; HeLa-JRFL Env/CEM21 cell fusion, luciferase; inhibition, % at 12.3 µM; 1.1% of 360,000 active; AID 651610;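 active = mean replicate inhibition score of at least 50 and every replicate individually at or above 50; inconclusive = only one of the two criteria met; inactive = mean below 50 and not all replicates reaching 50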;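 also: 0% = plate neutral controls and 100% = maraviroc near 300 nM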
AF4-AF9 inh – blocks AF4 peptide binding to human AF9; P42568; AlphaScreen, biotin-AF4 peptide binding to FLAG-AF9; inhibition, % at 10 µM; 0.47% of 350,000 active;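 active = every replicate reaching a set inhibition limit, whatever the replicate mean, cut at about 25% in these data; inconclusive = mean inhibition reaches that limit but some replicates miss it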;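 also: 0% = plate neutral control median and 100% = total signal loss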
Target sequence (P42568 whole entry, looked up): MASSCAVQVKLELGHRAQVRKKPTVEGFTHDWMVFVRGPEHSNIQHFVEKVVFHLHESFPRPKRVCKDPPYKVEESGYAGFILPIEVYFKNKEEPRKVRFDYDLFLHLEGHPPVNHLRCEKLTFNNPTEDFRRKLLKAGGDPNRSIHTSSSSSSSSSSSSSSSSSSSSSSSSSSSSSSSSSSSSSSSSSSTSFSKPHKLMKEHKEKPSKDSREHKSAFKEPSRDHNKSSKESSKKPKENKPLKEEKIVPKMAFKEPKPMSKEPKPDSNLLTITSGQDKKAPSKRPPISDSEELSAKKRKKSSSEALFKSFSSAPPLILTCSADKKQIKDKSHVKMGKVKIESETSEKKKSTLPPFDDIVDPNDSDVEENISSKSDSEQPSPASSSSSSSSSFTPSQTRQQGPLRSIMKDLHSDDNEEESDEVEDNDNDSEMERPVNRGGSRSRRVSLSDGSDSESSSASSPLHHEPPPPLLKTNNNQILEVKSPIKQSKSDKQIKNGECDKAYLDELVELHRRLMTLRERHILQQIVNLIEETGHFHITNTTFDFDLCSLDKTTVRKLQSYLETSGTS
GSIS activator – GLuc luminescence reporter in INS-1E cells, primary screen for activators of glucose-dependent secretion of insulin | activation, % at 16.6 µM | AID 743287 | INS-1E GLuc reporter insulin secretion, 2-3 h | 0.61% of 370,000 active;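 active = lowest replicate activation of at least 40%, so every replicate reaches that level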;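 also: 0% = median of neutral control wells and 100% = median of IBMX positive control wells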
NSD2 inh – blocks human histone methyltransferase NSD2; inhibition, % at 12.5 µM; 0.54% of 310,000 active; NSD2 peptide methylation, AlphaScreen, 120 min; in the data active = inhibition above about 50%
Numbers without * were called inactive; ? = inconclusive; · = no result given; ! = not confirmed by another sample; [ ] = another dose, or the depositor's remark.

SMILES	PGC1a acetyl inh	HIV Env fusion	AF4-AF9 inh	GSIS activator	NSD2 inh
O=C(C[C@@H]1C=C[C@@H](NC(=O)c2cccc(F)c2)[C@@H](CO)O1)NCc1ccc(Oc2ccccc2)cc1	-6	·	0	-19	·
CC1(C)NC(=O)N(CCCCOc2ccc(Cl)cc2)C1=O	2	11	·	·	-2
CCC(=O)N(C)C[C@@H]1Oc2cc(C#Cc3ccccc3)ccc2S(=O)(=O)N([C@H](C)CO)C[C@H]1C	7	66*[16.7 µM]	-2	-23	·
COC(=O)Cn1c(C)nc(=O)c(-c2ccccc2)c1C	1	·	·	·	-3
Cc1ccc(Nc2c(-c3ccccn3)nc3cc(C)ccn23)cc1	19	4	37*	-30	·
c1ccc(CCNc2ccnc3cc4ccccc4cc23)cc1	2	17	-7	-38	-15
Nc1nccc(-c2nn(-c3ccc(Cl)cc3)ccc2=O)n1	0	-2	-1	1	-5
COc1ccccc1C(=O)Nc1cc2ccccc2oc1=O	-11	·	·	·	-2
O=S(=O)(NCC(c1ccco1)N1CCN(c2ccc(F)cc2)CC1)c1ccc2c(c1)OCCO2 (centres undefined)	·	-9	·	-20	0
O=C(Cc1ccccc1)N/N=C/c1cc(Br)cc(Cl)c1O	18	26	-1	-9	-6
Cc1ccc([N+](=O)[O-])cc1N/C=C/C(=O)c1ccco1	4	·	-1	15	·
Cc1ccc(S(=O)(=O)N[C@@H]2C=C[C@@H](CC(=O)N3CCC(Cc4ccccc4)CC3)O[C@@H]2CO)cc1	0	56*[16.7 µM]	-5	-18	·
CC(C)C(=O)Nc1ccc2c(c1)C(=O)N(C)[C@H]1CC[C@@H](CC(=O)NC3CCCC3)O[C@H]1CO2	-4	·	-1	13	·
CCOC(=O)C1CCCN(C(=O)CSc2nc(C)cc(C)n2)C1 (centres undefined)	5	3	-1	-4	-1
Cc1cc(-n2c(C)cc(C(=O)CSc3ncnc4ccccc34)c2C)no1	6	51*	·	·	-2
COc1ccc(OC)c(NC(=O)COC(=O)c2c3c(nc4ccccc24)CCCC3)c1	-26	·	-18	5	-1
CN(C)c1ncnc2sc(-c3ccccc3)cc12	·	18	1	40*	-8
COc1ccccc1-c1ccc2c(c1)C(C)(Cc1ccc(Cl)c(Cl)c1)C(=O)N2 (centres undefined)	-22	100*	-3	25	-1
CN(Cc1ccc(OCC(O)CN(C)Cc2ccccc2)cc1)Cc1nccn1C (centres undefined)	4	-13	5	47*	14
COc1ccc([Si](C)(C)[C@@H]2[C@@H](CCO)O[C@]3(C(=O)N(Cc4ccc(N5CCOC5=O)cc4)c4ccccc43)[C@H]2C)cc1	-5	57*[16.7 µM]	2	·	·
Cc1ccccc1-c1ccc(C2[C@@H]3CN(S(=O)(=O)c4ccccc4C)C[C@H]2N3)cc1 (some centres undefined)	-9	·	-5	179*!	·
CC1CCN(C(C(=O)Nc2ccc3c(c2)OCO3)c2ccccc2)CC1 (centres undefined)	-16	1	52*	·	·
CN=c1scc(-c2ccccc2F)n1/N=C/c1ccc[nH]1	16	67*	45*	4	2
O=c1cc(Cl)[nH]c(=O)n1Cc1ccccc1	13	8	-1	48*	11
Cc1ccc(C)c(-n2cc(CNCCCn3cccn3)c(-c3ccccc3)n2)c1	-1	69*	4	-12	0
SMILES	PGC1a acetyl inh	HIV Env fusion	AF4-AF9 inh	GSIS activator	NSD2 inh
O=S(=O)(Nc1ccccc1N1CCOCC1)c1ccccc1C(F)(F)F	-41	·	1	-1	-2
Cc1nc(N)c(C#N)c(-c2cccnc2)c1C	18	?	·	48*	·
N=C(N)c1ccc(N=Nc2c(O)ccc3c2[nH]c2ccccc23)cc1	-5	·	32*	47*	22
O=c1[nH]c2ccc(Br)cc2c(-c2ccccc2)c1CN1CCOCC1	-9	3	4	0	·
CCn1c(/C=C/N(C)c2ccccc2)[n+](CC)c2ccc(Cl)cc21	-4	70*	·	-55	5
COc1ccc(C2=NNC(=Nc3cc(S(=O)(=O)N(C)C)ccc3C)SC2)c(OC)c1	-16	67*	-4	37	·
O=C1C=C(N2CCOCC2)c2cccc3cccc1c23	12	27	8	-7	·
Cc1cccc(NC(=O)CCS(=O)(=O)c2ccc(Br)cc2)c1	8	7	-2	39	-2
C[C@@H]1CN([C@H](C)CO)S(=O)(=O)c2ccc(C3=CCCCC3)cc2O[C@H]1CN(C)Cc1ccccc1	43*	25[16.7 µM]	·	16	·
Nc1ccc(N=Nc2ccccc2)c2ccccc12	·	-35	10	-8	5
COc1ccc(NC(=O)N(CCCN2CCOCC2)Cc2cccnc2)c(OC)c1	-8	-45	-1	4	·
Cc1ccccc1-c1nc(CN2CCC(C(=O)NCCCN3CCCC(C)C3)CC2)c(C)o1 (centres undefined)	4	11	15	12	21
CC(C)NC(=O)Nc1ccc2c(c1)C(=O)N([C@@H](C)CO)C[C@@H](C)[C@@H](CN(C)C)OCCCC[C@H](C)O2	3	6[16.7 µM]	-1	21	·
CCCn1c(SCC(=O)N2CCCC2=O)nc2ccccc2c1=O	11	-5	-2	46*	4
Cn1c(=O)[nH]c(=O)c2c1nc(N1CCNCC1)n2Cc1ccccc1	-5	4	2	17	2
CSCCC(NS(=O)(=O)c1ccc(C)cc1C)C(=O)Nc1cccnc1 (centres undefined)	-18	-48	-5	·	1
Clc1ccc(C(c2nnnn2CCc2ccccc2)N2CCSCC2)cc1 (centres undefined)	-11	100*	·	·	-2
COc1ccc(-n2sc3c(c2=S)-c2cc(OC)ccc2NC3(C)C)cc1	-1	·	·	·	1
Cn1c(SCC(=O)N2CCCC2=O)nc2ccccc2c1=O	2	·	0	·	-3
Nc1ccc(N=Nc2ccccc2)c(N)n1	10	-154	34*	·	·
Cc1cc(OCCCN2CCC(C(O)(c3ccccc3)c3ccccc3)CC2)ccc1Br	·	0	1	477*	·
O=c1[nH]cnc2c1c(-c1ccccc1)cn2-c1ccc(Br)cc1	·	-8	-4	-1	-1
